In PubChem BioAssay AID1347417 (National Center for Advancing Translational Sciences (NCATS), 2020):
Hit rate of the full screen: of about 120,000 compounds, about 5,300 (4.4%) were called active. Where a call stands in place of a potency, no number is given. Another 22% or so got no clear call; they are omitted. Calls come from the whole dose curve; as a rule, active = well fitted inhibition curve with a large enough effect; inconclusive = small, poorly fitted or top-dose-only effect; inactive = no such curve, though single readings can be large or run the other way. The full list was thinned out, with actives kept by preference.

Assay: qHTS Primary assay for Inhibitors of Plasmodium falciparum Dd2 growth in vitro; note: nearly all actives have a fitted effect of over 65% in size
Conditions: P. falciparum Dd2 growth, SYBR Green, 72 h; series mostly up to 28.9 µM
Summary of the method: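 Infected erythrocytes (Dd2, 0.3% parasitemia, 2.5% hematocrit final) are added to compound in RPMI-1640/Albumax II medium, grown 72 h at 37C in low oxygen, then lysed with saponin/Triton-X containing SYBR Green and read by fluorescence.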
Potency is the fitted concentration of half-maximal effect.

SMILES | Potency | activity, negative = inhibition
COc1cccc(C(=O)N2CCC(Oc3ccc(C(=O)N4CCOCC4)cn3)CC2)c1 | inactive | –
CSc1nccc(N2CCC(c3nccn3Cc3cccnc3)CC2)n1 | inactive | –
O=C(Nc1ccc2nc(SCCOc3ccccc3)sc2c1)c1ccco1 | 4.47 µM (active) | –
O=C(NCCc1ccc(Cl)cc1)c1ccc2nccn2c1 | inactive | –
Cc1cc(NC(=O)c2ccc(Cn3ccn4nc5c(c4c3=O)CCCC5)cc2)ccc1F | inactive | –
CCc1cc(=O)n(CC(=O)Nc2ccccc2F)c(-c2cccc(F)c2)n1 | inactive | –
O=C(NCCC1CCN(C(=O)Nc2ccccc2F)CC1)c1ccccc1 | inactive | –
O=C(Cc1cccs1)N1CCCCCC1c1nc(C2CC2)no1 (centres undefined) | inactive | –
COc1ccc(Cn2cc(C(=O)c3ccc(C)cc3)c(=O)c3cc(OC)c(OC)cc32)cc1 | 12.6 µM (active) | –
COc1cccc(-c2cc(C(=O)N3CCC(c4nn(C)c(=O)n4C(C)C)CC3)[nH]n2)c1 | inactive | –
CCc1cccc(-n2nnnc2N2CCN(C(=O)Nc3ccc(C)c(OC)c3)CC2)c1 | inactive | –
COc1ccc(-c2cc(N3CCCN(C(=O)c4ccc(OC)cc4C)CC3)n[nH]2)cc1 | inactive | –
CCOc1ccccc1CNC(=O)c1ccc(-n2c(C)cc3c2CCC(C)C3)cc1 (centres undefined) | 12.6 µM (active) | –
CO[C@H]1C(=O)N(C2CCN(C(=O)c3ccncc3)CC2)[C@H]1c1ccncc1 | inactive | –
COC(=O)c1cccc(NC(=O)N2CCC3(CCC(=O)N(Cc4ccccc4)CC3)CC2)c1 | inactive | –
O=C1NCCCCCCN(Cc2ccncc2)[C@@H]2CN(C(=O)Nc3ccc4c(c3)OCCO4)CC[C@@H]12 | inactive | –
O=C1NCc2ccc(-c3cc4c(ccn4Cc4cccnc4)c(C4=CCOCC4)n3)cc21 | inactive | –
CC1(C)[C@H](Cc2cc(-c3ccccc3)on2)C[C@@H]1NS(C)(=O)=O | inactive | –
CN1CCN(Cc2ccc(Nc3ncc(-c4cccnc4)c4c3OCC4)cc2)CC1 | 10 µM (active) | –
Cc1cccc(C)c1-n1ncc(C(=O)NCCCN2CCCCC2)c1C1CCN(C(=O)OC(C)(C)C)CC1 | 8.91 µM (active) | –
COc1ccc(NC(=O)Cn2cc(C(=O)c3ccncc3)c(=O)c3cc(C)ccc32)cc1Cl | inactive | –
COC[C@@H]1CN(C(=O)c2cc(C)oc2C)C[C@H]1c1nc(C2CC2)no1 | inactive | –

SMILES | Potency | activity, negative = inhibition
CCOC(=O)c1[nH]ncc1CN1CCCC(Cc2ccc(F)cc2F)(C(=O)OCC)C1 (centres undefined) | inactive | –
Cc1cc(Cn2cc3c4c(cccc42)[C@H](CC(C)C)N[C@H](C(=O)N2CCCCCC2)C3)no1 | inactive | –
CCn1cnnc1CC1CCN(C(=O)c2cc(-c3ccc(F)cc3)nc3ccccc23)CC1 | inactive | –
O=C(Cn1ccn2nc(-c3ccccc3)c(CO)c2c1=O)Nc1cc(F)ccc1Cl | inactive | –
COc1ccccc1OCCNC(=O)CCc1cc2cc(C)ccc2[nH]c1=O | inactive | –
O=C(NCc1ccccc1)N1CCN2C(=O)NC[C@H]2C1 | inactive | –
COc1cc(NC(=O)c2nc3ccccc3nc2C)cc(OC)c1OC | inactive | –
CC(=O)N(C1CC1)C1CCOC2(CCN(C(=O)C3(c4ccccc4)CC3)CC2)C1 (centres undefined) | inactive | –
CC1=C[C@@H](CNC(=O)CC2(CC(=O)O)CCCC2)[C@H](C(C)C)C[C@H]1Cc1nc2c(C)cccc2[nH]1 | inactive | –
O=C(c1cccs1)N1CCCCCC1CN1CCCC1 (centres undefined) | 1.26 µM (active) | –
COc1ccc(-c2ccccc2CN)cc1 | 7.94 µM (active) | –
O=C(c1cccs1)N1CC(Oc2ccc(-c3nc(-c4ccccc4)no3)cc2)C1 | – | 8.59% [at 5.79 µM] (inactive)
CC(C)c1noc(-c2cn(C3CCN(C(=O)COc4ccccc4)C3)nn2)n1 (centres undefined) | inactive | –
Oc1ccc(-c2nc(C3CC3)nc3c2CN(Cc2ccc(F)cc2)CC3)cc1 | 5.62 µM (active) | –
CC1=C[C@@H](CN2CCCC2)[C@H](C(C)C)C[C@H]1Cc1nnc(-c2ccc([N+](=O)[O-])cc2)o1 | 1.78 µM (active) | –
COCC(=O)NC[C@H]1CCN(Cc2cn(C)c3ccccc23)C[C@H]1N(C)C | inactive | –
O=C(c1ccc(C(F)(F)F)cc1)N1CCc2nc(C3CC3)nc(-c3ccc(Cl)cc3)c2C1 | inactive | –
COc1ccc(CNC(=O)N2CCCCC2c2noc(COCC3CC3)n2)cc1 (centres undefined) | inactive | –
CC(C)c1csc(CN2CCN(c3ncccc3C#N)CC2)n1 | inactive | –
Cc1ccccc1CN1CCC(CNC(=O)c2cc3ccc4cccnc4c3[nH]2)CC1 | 10 µM (active) | –
CC(=O)c1ccc(NC(=O)COc2ccccc2-c2nc(-c3ccccc3)no2)cc1 | inactive | –
Cn1ccnc1C(=O)N1CCCCCCNC(=O)[C@@H]2CCCC[C@@H]21 | inactive | –

SMILES | Potency | activity, negative = inhibition
CS(=O)(=O)N1CCC(F)(c2nc(-c3ccccc3)no2)CC1 | inactive | –
O=C1CC(c2ccccc2)N(C(=O)CNC(=O)c2cnccn2)CCCCCCN1 (centres undefined) | inactive | –
O=C1NCCCCCN(Cc2cccnc2)[C@@H]2CN(C(=O)C3CCCCC3)CC[C@@H]12 | inactive | –
Cc1ccc(C(=O)N2CCc3cc(CNC(=O)c4ccc(Br)cc4)ccc32)cc1 | inactive | –
Cc1noc(C)c1-c1cc(-c2cncnc2)cn2cncc12 | inactive | –
CN(C)C[C@@H]1CN(Cc2ccccn2)C[C@H]1NC(=O)c1cc(Cl)ccc1F | inactive | –
CCNc1cc(N2CCC(CCC(=O)N3CCc4ccccc4C3)CC2)ncn1 | inactive | –
CCOc1ccc(NC(=O)C2CCN(S(=O)(=O)c3cc(-c4noc(C)n4)ccc3C)CC2)cc1 | 3.98 µM (active) | –
Cc1cccnc1NC(=O)C1c2ccccc2C(=O)N(C2CCCC2)C12CCCC2 (centres undefined) | inactive | –
COc1ccc(-c2nc(CN3CCC(C(=O)NCc4ccccc4)CC3)c(C)o2)cc1OC | inactive | –
COCCCNc1nc2c(S(=O)(=O)c3ccc(C(C)C)cc3)nnn2c2ccccc12 | inactive | –
COc1ccc(-c2c(C)c3ccc(O)c(CN4CCCC4)c3oc2=O)cc1OC | inactive | –
COc1cccc(NC(=O)N(Cc2cn(C)c3ccccc23)C2CCCCCC2)c1 | 6.31 µM (active) | –
COc1ccccc1-c1cnc(NC(=O)c2ccc(Cl)cc2)c2c1CCO2 | inactive | –
Cc1ccc(C(=O)N2C[C@@H](Oc3cccnc3)C[C@H]2C(=O)N2CCOCC2)s1 | inactive | –
Cn1nccc1CN1CCc2nc(C3CC3)nc(-c3ccc(O)cc3)c2C1 | inactive | –
CC(C)(Oc1nn(CCOc2ccccc2)c2ccccc12)C(=O)NCCCn1ccnc1 | inactive | –
CC(C)(C)OC(=O)N1CCC(c2c(C(=O)NCCc3ccsc3)cnn2-c2ccc(F)cc2F)CC1 | 8.91 µM (active) | –
Cn1nc2n(c1=O)CCN(C(=O)C1CC=CCC1)CC2 (centres undefined) | inactive | –
COc1cccc(C(=O)N2CCC(N3CCCCCC3=O)CC2)c1 | inactive | –
